Inconclusive results are not listed. The source made the active and inactive calls. Rule for the calls: active = hit-call score of the fitted dose curve at least 0.9, where 1 is the maximum; inconclusive = response in the unintended direction; inactive = score below 0.9.

Sequence of Cytochrome P450 2C19 (Homo sapiens) (P33261 whole entry, looked up): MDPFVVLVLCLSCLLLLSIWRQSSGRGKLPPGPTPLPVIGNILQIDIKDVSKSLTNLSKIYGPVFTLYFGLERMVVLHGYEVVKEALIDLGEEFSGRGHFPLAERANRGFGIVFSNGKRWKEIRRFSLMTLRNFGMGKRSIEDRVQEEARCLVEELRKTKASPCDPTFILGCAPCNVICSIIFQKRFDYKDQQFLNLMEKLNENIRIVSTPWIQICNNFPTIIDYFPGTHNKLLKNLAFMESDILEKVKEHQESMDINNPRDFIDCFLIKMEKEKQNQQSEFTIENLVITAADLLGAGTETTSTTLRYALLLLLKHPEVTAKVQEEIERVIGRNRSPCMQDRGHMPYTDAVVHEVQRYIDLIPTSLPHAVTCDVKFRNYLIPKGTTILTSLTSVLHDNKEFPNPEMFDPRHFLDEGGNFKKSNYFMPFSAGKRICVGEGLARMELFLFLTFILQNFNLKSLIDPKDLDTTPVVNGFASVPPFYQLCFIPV

Read-out in the experiment: Cytochrome P450 2C19 (Homo sapiens) (UniProt P33261)
As to the kind of experiment: CLD_CYP2C19_48hr: CellzDirect (CLD) Gene Expression Assay for xenobiotic metabolism (CYP2C19) at 48 hours (AID 2283700).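 Note: fitted upward so actives raise CYP2C19 mRNA above the 0.2% DMSO vehicle.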 How it is done:
CLD_48hr is a cell-based, multiplexed-readout assay that uses hepatocyte, a human liver primary cell, with measurements taken at 48 hours after chemical dosing in a 96-well plate.CLD_CYP2C19_48hr is one of 16 assay component(s) measured or calculated from the CLD_48hr assay. It is designed to make measurements of mRNA induction, a form of inducible reporter, as detected with chemiluminescence signals by Quantitative Nuclease Protection Assay (qNPA) technology.Data from the assay component CLD_CYP2C19_48hr was analyzed at the endpoint, CLD_CYP2C19_48hr, in the positive analysis fitting direction relative to DMSO as the negative control and baseline of activity. Using a type of inducible reporter, gain-of-signal activity can be used to understand changes in the reporter gene as they relate to the gene CYP2C19. Furthermore, this assay endpoint can be referred to as a primary readout. To generalize the intended target to other relatable targets, this assay endpoint is annotated to the cyp intended target family, where subfamily is xenobiotic metabolism.
Human hepatocyte cultures were treated daily for two consecutive days with fresh dosing solutions containing appropriate concentrations of the 320 ToxCast chemicals (chemical identities were blinded to CellzDirect and other ToxCast collaborators), vehicle control (0.2% DMSO), and positive control inducers as summarized in Table 1. Due to the large number of treatment groups and chemicals examined, the ToxCast chemicals were divided into two groups (spanning two independent cultures of hepatocytes from separate donor preparations (Hu778: ToxCast plates 1 and 2; Hu776: ToxCast plates 3 and 4). Each preparation of human hepatocyte cultures was treated with respective vehicle control, medium only control, set of six positive controls/reference chemicals for the five hepatic receptor pathways, and a subset of eight of the ToxCast chemicals (indoxacarb, pyrithiobac-sodium, norflurazon, cyhalofop-butyl, methomyl, thiram, acetochlor, and propiconazole). These replicate data, coupled with internal replicates designed within the blinded ToxCast chemical library, provided additional data to evaluate interindividual differences between hepatocyte preparations and their potential impact on chemical profiles.Cell morphology and integrity were evaluated using phase-contrast microscopy as an indicator of hepatocyte cell health (Tyson & Green, 1987). Cultures for each treatment group (i.e., media, vehicle [0.2% DMSO], positive control inducers [multiple concentrations], and the ToxCast chemicals [multiple concentrations]) were observed and cell morphology was assessed relative to vehicle control cultures at each harvest time point (0, 6, 24, or 48 h). […] Images were evaluated at the conclusion of the study to assess changes in cell integrity and account for the effects of chemical exposure on uncharacteristic changes in concentration-dependent gene expression profiles. The results from these determinations of apparent cytotoxicity were annotated (yes/no) alongside the corresponding qNPA data for reference.At the conclusion of each treatment period, hepatocyte cultures (96-well) were washed with 1 volume of HBSS, lysed by addition of 25 ul ArrayPlate lysis buffer (HTG, Tucson, AZ), and 70 ul/well of Denaturation Oil, denatured by incubation at 95C for 10 min, and frozen at approximately -70C until analysis by nuclease protection assay (qNPA) (Roberts et al., 2007). For qNPA analysis, cell lysates were thawed at 50C for approximately 30 min, qNPA probes were added, and samples were incubated at 95C for 10 min to begin the detection process by denaturing the target RNA, dissociating the duplexes and secondary structure hybridization. At the conclusion of the hybridization period, S1 nuclease reagent was added to each sample to digest all nonprotected nucleotides at 50C for 60-90 min. […]
On to `CC1(C)C(C(=O)OC(C#N)c2cccc(Oc3ccccc3)c2)C1(C)C` (stereo not drawn), for which the result was inactive.

Take `Cc1nc(N(C)C)nc(OC(=O)N(C)C)c1C`: the call was inactive. On to `O=C(O)c1c(Cl)ccc2cc(Cl)cnc12`, for which the outcome was inactive. As for `O=C1C2CC=CCC2C(=O)N1SC(Cl)(Cl)Cl` (stereo not drawn), the compound was classed as inactive. Next, `CC(C)C1(C)N=C(c2ncccc2C(=O)O)NC1=O` (stereo not drawn): “inactive”; `Nc1cnn(-c2ccccc2)c(=O)c1Cl`: “inactive”.

In the case of `CC(C)N1C(=O)N(c2ccccc2)CSC1=NC(C)(C)C`, the outcome was inactive. On to `Clc1nc(Cl)nc(Nc2ccccc2Cl)n1`, for which the call was inactive. Consider `CNC(=O)N(C)c1nnc(C(C)(C)C)s1`, for which the call was inactive.

For the compound `COc1cc(OC)nc(NC(=O)NS(=O)(=O)c2ncccc2OCC(F)(F)F)n1`, the outcome was inactive. `CC(C)=CC1C(C(=O)OCc2coc(Cc3ccccc3)c2)C1(C)C` (stereo not drawn): the compound was classed as inactive.

In the case of `C=CCOC(=O)C(C)(C)OC(=O)c1cc(-n2c(=O)cc(C(F)(F)F)n(C)c2=O)ccc1Cl`, the result was inactive. For `CCNC(=O)NC(=O)C(C#N)=NOC`, the compound was classed as inactive. `COc1ccc(-c2ccccc2)cc1NNC(=O)OC(C)C`: the outcome was inactive.

As for `CCCN(CC)CC1COC2(CCC(C(C)(C)C)CC2)O1` (stereo not drawn), the result was inactive. Consider `CN=C=S`, for which the call was inactive. As to `O=c1n(Cl)c(=O)n(Cl)c(=O)n1Cl`, the call was inactive. Take `CCSC(=O)N1CCCCCC1`: the compound was called inactive.

With `C=C(C)CN(CC)c1c([N+](=O)[O-])cc(C(F)(F)F)cc1[N+](=O)[O-]`, the outcome was inactive. In the case of `CC(C)Oc1cccc(NC(=O)c2ccccc2C(F)(F)F)c1`, the call was inactive. For the compound `CC1(C)C(C=C(Cl)Cl)C1C(=O)OC(C#N)c1cccc(Oc2ccccc2)c1` (stereo not drawn), the compound was classed as inactive. Next, `CC(C)N1C(=O)c2ccccc2NS1(=O)=O`: “inactive”. As for `CS(=O)(=O)c1ccc(C(=O)C2C(=O)CCCC2=O)c([N+](=O)[O-])c1`, the call was inactive.

Take `CO/N=C(/C1=NOCCO1)c1ccccc1Oc1ncnc(Oc2ccccc2Cl)c1F`: the result was inactive. As to `COC(=O)NS(=O)(=O)c1ccc(N)cc1`, the call was inactive. Turning to `CCOc1nc(F)cc2nc(S(=O)(=O)Nc3c(Cl)cccc3Cl)nn12`, the outcome was inactive. Turning to `COC(=O)c1c(C(F)F)nc(C(F)(F)F)c(C2=NCCS2)c1CC(C)C`, the compound was classed as inactive. As to `Nc1c(Cl)c(Cl)nc(C(=O)O)c1Cl`, the outcome was inactive. Consider `COP(=O)(OC)O/C(C)=C/C(=O)N(C)C`, for which the result was inactive. Take `CCOC(=O)C(C)OC(=O)c1cc(Oc2ccc(C(F)(F)F)cc2Cl)ccc1[N+](=O)[O-]` (stereo not drawn): the compound was classed as inactive.

For `CC1(C)CON(Cc2ccccc2Cl)C1=O`, the compound was called inactive.

`COc1cc(Cl)c(OC)cc1Cl`: the outcome was inactive.

`N#Cc1c(Cl)cccc1Cl`: the call was inactive. For `CCCC(=NOCC)C1=C(O)CC(CC(C)SCC)CC1=O` (stereo not drawn), the outcome was inactive. On to `N#CN=C1SCCN1Cc1ccc(Cl)nc1`, for which the call was inactive. Take `CC(C)(C)C(=O)C(Oc1ccc(Cl)cc1)n1cncn1` (stereo not drawn): the result was inactive. Next, `CCN(CC)C(=O)C(C)Oc1cccc2ccccc12` (stereo not drawn): “inactive”. Next, `COCC(=O)N(c1c(C)cccc1C)C(C)C(=O)OC` (stereo not drawn): “inactive”.

Source of the values: PubChem BioAssay (EPA / NIEHS).
